From the supplement of paper PMC3334620
Whole data set: some 33,000 sequences, median “E-score (-0.5 to 0.5)” near -0.054, cut for the highest 2% near 0.39. The entries come from a sample that favours the highest values as a whole.

Each sequence was assayed against Ylr278c (UniProt Q05854) (assay: PBM E-score (8-mer binding enrichment) (E-score (-0.5 to 0.5)); higher = stronger / more preferred TF binding). Conditions: protein concentration: 200 nM; construct: GST-DNA-binding domain.
Description: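 Universal 'all 10-mer' protein binding microarrays (Agilent AMADID 015681) probed with GST-tagged S. cerevisiae TFs (full-length or DBD) made by in vitro transcription/translation (PURExpress), about 100-200 nM. Bound TF was detected with fluorescent anti-GST. Each ungapped 8-mer (which stands for itself and its reverse complement) is scored by the PBM enrichment score (E-score), a modified Wilcoxon-Mann-Whitney statistic from -0.5 to +0.5, computed with the Universal PBM Analysis Suite. Scale: above 0.35 generally sequence-specific binding.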

UniProt Q05854, sequence (Q05854 whole entry, the tested form may be a part): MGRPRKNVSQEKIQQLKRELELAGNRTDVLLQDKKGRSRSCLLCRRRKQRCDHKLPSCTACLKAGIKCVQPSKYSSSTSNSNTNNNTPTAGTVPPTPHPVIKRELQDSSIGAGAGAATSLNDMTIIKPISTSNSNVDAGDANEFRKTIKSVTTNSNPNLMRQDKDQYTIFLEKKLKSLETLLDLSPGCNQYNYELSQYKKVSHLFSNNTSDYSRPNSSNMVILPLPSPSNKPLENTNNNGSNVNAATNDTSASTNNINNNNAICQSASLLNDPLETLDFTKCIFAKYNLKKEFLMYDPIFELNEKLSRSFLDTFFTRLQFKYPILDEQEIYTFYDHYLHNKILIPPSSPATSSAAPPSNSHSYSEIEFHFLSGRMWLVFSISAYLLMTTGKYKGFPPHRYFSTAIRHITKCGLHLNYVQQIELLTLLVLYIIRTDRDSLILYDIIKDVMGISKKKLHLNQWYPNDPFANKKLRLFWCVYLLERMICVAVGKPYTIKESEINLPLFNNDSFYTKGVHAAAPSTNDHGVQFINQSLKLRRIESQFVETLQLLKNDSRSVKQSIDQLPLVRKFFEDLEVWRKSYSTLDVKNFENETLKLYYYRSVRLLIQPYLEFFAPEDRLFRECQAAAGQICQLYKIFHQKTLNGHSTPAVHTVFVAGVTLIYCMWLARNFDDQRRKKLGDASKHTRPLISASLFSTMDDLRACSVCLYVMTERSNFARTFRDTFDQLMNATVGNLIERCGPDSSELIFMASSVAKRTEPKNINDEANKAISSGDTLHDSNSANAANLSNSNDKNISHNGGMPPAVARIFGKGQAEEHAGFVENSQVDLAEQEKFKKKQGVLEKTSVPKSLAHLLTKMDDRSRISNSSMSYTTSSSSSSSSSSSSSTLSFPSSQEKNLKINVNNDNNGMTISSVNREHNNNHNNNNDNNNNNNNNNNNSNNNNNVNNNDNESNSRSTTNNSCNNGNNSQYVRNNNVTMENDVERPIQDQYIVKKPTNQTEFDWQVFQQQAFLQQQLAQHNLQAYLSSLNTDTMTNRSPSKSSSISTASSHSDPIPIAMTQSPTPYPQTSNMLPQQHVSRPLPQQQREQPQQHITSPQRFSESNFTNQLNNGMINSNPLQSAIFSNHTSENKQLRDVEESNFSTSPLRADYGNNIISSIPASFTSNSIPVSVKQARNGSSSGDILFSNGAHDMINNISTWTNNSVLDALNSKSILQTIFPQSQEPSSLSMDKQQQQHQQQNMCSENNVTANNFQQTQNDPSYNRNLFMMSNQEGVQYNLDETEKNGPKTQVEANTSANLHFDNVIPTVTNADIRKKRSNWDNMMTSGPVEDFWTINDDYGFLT

Point of comparison: AAGGTCAA, “PBM E-score” value -0.195. Against it:
- ATTCGGAG — higher, 0.422
- ATTCGGAC — higher, 0.392
- ATTCGGAA — higher, 0.36
- ATTCGGCC — higher, 0.284
- ATTCGGCG — higher, 0.286
- ATTCGGGC — higher, 0.18
- AAGACAGC — higher, -0.0488
- AAGGGAAT — higher, -0.149
- CGCTTCTC — higher, 0.168
- AGGAGAGC — lower, -0.275
- AGGAGAGA — higher, -0.136
- CAGAGAGC — higher, -0.184
- GGGAGAGA — lower, -0.201
- CGGAGAGC — higher, 0.389
- CGGAGAGA — higher, 0.402
- ACTCTAAT — higher, -0.121
- ATTGGCAC — lower, -0.247
- GGGATCCC — higher, 0.325
- AGGATCCC — higher, 0.113
- AGGATCCG — higher, 0.226
- CGGATCCA — higher, 0.221
- CGGATCCC — higher, 0.402
- CGGATCCG — higher, 0.438
- ATGCAGCG — higher, 0.0411
- CCCATAAG — higher, 0.0166
- GTGGAGTA — higher, -0.135
- CCCAACAA — higher, -0.0374
- CACGGATA — higher, 0.196
- GCCGGACA — higher, 0.447
- GCCGGACC — higher, 0.376
- ACCGGACA — higher, 0.401
- CACGGACA — higher, 0.317
- CCCGGACG — higher, 0.273
- CCCGGACA — higher, 0.405
- GCCGGATA — higher, 0.4
- ACTGGACA — higher, -0.189
- GACGGACA — higher, 0.328
- AACGGACA — higher, 0.321
- GCAGGATA — lower, -0.221
- ACACCCCC — higher, -0.133
- GCTATCAC — higher, -0.108
- CGTGAACG — higher, -0.0842
- AGGCCCCT — higher, -0.194
- ACCGGACG — higher, 0.369
- TCCGGACA — higher, 0.456
- TGCGGACA — higher, 0.356
- ACCGGACT — higher, 0.443
- TACGGACA — higher, 0.257
- ACCGGACC — higher, 0.384
- CTTTTGCC — higher, 0.093
- AAGTTACT — higher, 0.0192
- AACCGTGA — higher, -0.0334
- GACTGGGA — higher, 0.0171
- CAGGAACG — higher, -0.153
- CCGGAACC — higher, 0.402
- CGGGAACA — higher, 0.192
- CAGGAACA — higher, -0.157
- TCGGAACA — higher, 0.417
- GCGGAACA — higher, 0.344
- ACGGAACG — higher, 0.271
- CCGGAACA — higher, 0.442
- CCGGAACG — higher, 0.411
- ACGGAACA — higher, 0.27
- GCGGAACC — higher, 0.254
- ACGGAACC — higher, 0.213
- AACTCAGT — higher, -0.15
- ATTCTCTA — higher, -0.0579
- CAGAAATA — higher, 0.0765
- AATGCATT — higher, -0.0548
- AAAGGCCG — higher, 0.37
- ACAACCGT — lower, -0.251
- ATTTGAGC — higher, -0.102
- CGTATCAG — higher, 0.0563
- AGTAGATG — higher, -0.0703
- ATCCAGAT — higher, -0.146
- TAACTTGA — lower, -0.237
- GGGGAGAC — higher, 0.0986
- AAGGAGAC — lower, -0.214
- ACGGAGAT — higher, 0.465
- ACGGAGAC — higher, 0.39
- AGGGAGAT — lower, -0.207
- GAGGAGAC — higher, -0.0694
- AAGGAGAT — higher, 0.0883
- ATGGAGAC — higher, -0.103
- GCGGAGAC — higher, 0.4
- GCCCATAC — lower, -0.275
- CTCCAGCA — lower, -0.256
- ATGGCTAC — higher, -0.185
- ATGGGTTG — higher, -0.114
- CAAGTATC — higher, -0.152
- GGATTTTA — higher, 0.283
- CAACGCCG — higher, 0.318
- AAACGCCG — higher, 0.412
- AAACGCCA — higher, 0.0115
- CGAGTCAG — higher, -0.151
- TAGGTAAA — higher, -0.0912
- GAATGCAA — higher, 0.00843
- AAATGCCG — higher, 0.423
- CAATGCCG — higher, 0.365
- AAATGCCC — higher, -0.0631
- AATACCTG — higher, -0.107
- AAACTCTG — higher, -0.126
- AGAACTCC — higher, 0.276
- GGAACTCC — higher, 0.393
- CGAACTCC — higher, 0.39
- CGAACTCA — higher, -0.0578
- CGAACTCG — higher, 0.0307
- GGAACTCA — higher, 0.189
- ACCTTGTC — higher, -0.192
- GGCTTGCA — higher, -0.118
- ACTGGTGC — higher, -0.0757
- ATGTTCCA — higher, -0.162
- CCGTTCCG — higher, 0.402
- CCGTTCCA — higher, 0.0158
- AACTTCCA — higher, 0.0686
- CAGTTCCG — higher, 0.348
- AAGTTCCG — higher, 0.42
- AACTTCCT — higher, 0.00298
- AAGTTCCT — higher, -0.0671
- AACTTCCG — higher, 0.433
- ATGTTCCC — higher, -0.0151
- ACGTTCCG — higher, 0.289
- ATGTTCCG — higher, 0.429
- ATCCTCAG — higher, 0.0306
- AAATAGCC — higher, -0.00231
- AATTCTCT — higher, -0.113
- AATCCACA — higher, -0.0935
- AAGCGGCG — higher, 0.222
- GGGTAACC — higher, -0.0903
- GGAGAGTA — higher, 0.243
- ATCCGGTC — higher, 0.346
- GACCGGTC — higher, 0.397
- GTCCGGTA — higher, 0.366
- CTCCGGTC — higher, 0.455
- CACCGGTC — higher, 0.183
- CTCCGGTA — higher, 0.47
- ATCCGGTA — higher, 0.294
- AACCGGTC — higher, 0.198
- CGCCGGTC — higher, 0.388
- ATGCACCG — higher, 0.178
- CAACTCGC — higher, -0.0405
- TAAGAAAA — higher, -0.0396
- CGCGCTTA — higher, 0.0847
- AAGACGTA — higher, -0.154
- CAGACTGG — lower, -0.271
- ATGCCGGC — higher, 0.372
- ATGCCGGG — higher, 0.336
- GTGCCGGA — higher, 0.438
- ATGCCGGA — higher, 0.456
- GTGCCGTA — higher, 0.0749
- CTGCCGGA — higher, 0.355
- ATGCGCTC — higher, -0.034
- CCTGTGGC — higher, -0.166
- GCGCGCTA — higher, 0.0544
- CGTATATA — higher, -0.111
- GAATTGCC — higher, 0.182
- AGGGGATG — higher, -0.112
- GCTACCCA — lower, -0.196
- CCACTCCC — higher, 0.0826
- ACTCTCCG — higher, 0.405
- ATACTCCC — higher, 0.243
- ACACTCCT — higher, -0.0208
- ATACTCCA — higher, -0.0317
- ACTCTCCA — higher, -0.0794
- CCACTCCG — higher, 0.437
- CCACTCCA — higher, -0.0346
- ATACTCCG — higher, 0.487
- ACACTCCG — higher, 0.398
- CCTCTCCG — higher, 0.333
- ACACTCCC — higher, 0.00682
- CAACAGAG — higher, -0.0308
- GACGCACA — higher, 0.146
- CTGAGGCC — higher, 0.115
